Reference: ChEMBL document CHEMBL1157539, “Thousands of chemical starting points for antimalarial lead identification” (Nature, 2010)

What follows are molecules tested on HepG2 (assay: GSK_TCMDC: Percent inhibition of human HepG2 cell line. Test compounds present at 10uM.).
Type: functional

| SMILES | Inhibition [%] |
| --- | --- |
| N#Cc1ccc(-c2ccc(OCC(O)CN3CCCN(C(=O)C(c4ccc5c(c4)OCO5)N4CCN(C/C=C/c5ccccc5)CC4)CC3)cc2)cc1 (stereo not drawn) | 25 |
| COc1ccc(CNCc2ccc(F)cc2)cc1-c1ccc(OC)c(S(=O)(=O)NCCN2CCCC2)c1.O=C(O)C(F)(F)F | 24 |
| Cc1nc2ccc(NC(=O)Nc3ccnc4ccc(C(F)(F)F)cc34)cc2o1 | 20 |
| COc1ccc(NC(=O)c2ccc(Br)c(C)c2)cc1N1CCN(Cc2ccccc2)CC1.O=C(O)C(=O)O | 0 |
| COc1ccc(C2CCC(NCCCCNC(=O)c3ccc(NC(=O)c4ccc(Cl)cc4)cc3)CC2)cc1 (stereo not drawn) | 23 |
| Cc1[nH]c(C)c(-c2ccc(-c3ccc(C(F)(F)F)cc3C(F)(F)F)nc2)c(=O)c1Br | 30 |
| Cl.Nc1ncc(-c2ccccc2)cc1-c1nc2cc(Cl)c(F)cc2[nH]1 | 37 |
| COC(=O)c1ccc2nc(-c3ccc(C(=O)NC4CCN(Cc5ccccc5)CC4)s3)[nH]c2c1 | 0 |
| CCCCC1=CC2C(=O)C(C(=O)OC)=CN=C2C=C1OCc1ccccc1 (stereo not drawn) | 7 |
| O=C(Nc1ccc(CCN2CCC(c3nc(COCC(F)(F)F)c(-c4ccccc4)o3)CC2)cc1)c1ccc(F)cc1 | 9 |
| CCCCCCNC(=O)c1nn(CCN2CCC(N3CCCC3)CC2)cc1-c1ccc(Cl)c(Cl)c1 | 31 |
| C=C(C)C1CC=C(CN2CCCC(n3ccc4cc(NC(=O)c5ccco5)ccc43)CC2)CC1 (stereo not drawn) | 13 |
| CN(Cc1cccc(O)c1)C1CCCN(c2cc(NC(=O)c3ccc(F)cc3)ccn2)C1.O=C(O)C(F)(F)F (stereo not drawn) | 8 |
